A549 viability: Nrf2 qHTS screen for inhibitors: counterscreen for cytotoxicity; A549 ARE-Fluc cells, CellTiter-Fluor viability, 18-24 h; Potency, µM (titrated, usually from 46 µM), for inactives: top-dose activity change, negative = cytotoxicity, most hits filed as inhibitors; actives 0.16% (n = 390,000); further: on the % scale 0 is the no-effect control and ±100 the full control effect
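A549 ARE-Fluc cells in 5% FBS OPTI-MEM, 5000 cells/well, rested 2 h then exposed to compounds in concentration-response for 18-24 h at 37 °C. Viability by CellTiter-Fluor fluorescence (Ex 405/Em 525) after 30 min; luciferase luminescence (BugLite, 15 min, RT) read afterwards.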
Nrf2 activator: qHTS of Nrf2 Activators; Potency, µM (highest dose often 46.1 µM), without a hit: top-dose activation, hits mostly activators; AID 624171, 2012; actives 0.31% (n = 410,000); AREc32 ARE-luciferase reporter (MCF7-derived line), luminescence, 24 h; further: % of control where 0% means no effect; nearly all actives have a fitted effect of over 65% in size
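Luciferase luminescence (Steady-Glo, 30 min at room temperature) served as the read-out of ARE activation in AREc32 cells treated with compounds for 24 hr at 37 deg C.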
ELG1 DNA repair: qHTS screen for small molecules that inhibit ELG1-dependent DNA repair in human embryonic kidney (HEK293T) cells expressing luciferase-tagged ELG1. HEK293T ELG1-luciferase reporter, luminescence, 16 h; DNA damage induced by 5-fluorouridine. Potency, µM (series often up to 46.1 µM), for the others: at the top dose activity change, negative = inhibition, most hits filed as inhibitors. actives 2.3% (n = 330,000). AID 504467, 2011; further: on the % scale 0 is the no-effect control and ±100 the full control effect; nearly all actives have a fitted effect of over 55% in size
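Step one: seed 2,000 cells per well. Step two: pin-transfer compound or DMSO alongside 5-fluorouridine. Step three: incubate 16 hr, 37 °C, 5% CO2. Step four: add ONE-Glo, wait 30 min, read luminescence.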
Nrf2 block: Nrf2 qHTS screen for inhibitors; A549 ARE-Fluc reporter, luciferase luminescence, 18-24 h; Potency, µM (top dose mostly 46 µM), without a hit: top-dose activity change, negative = inhibition, usual class: inhibitors; actives 2.1% (n = 360,000); AID 504444, 2011; further: on the % scale 0 is the no-effect control and ±100 the full control effect; nearly all actives have a fitted effect of over 60% in size
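Quantitative HTS in A549 cells stably bearing an antioxidant response element-firefly luciferase construct. Inhibition of Nrf2-driven transcription was scored by luminescence after 18-24 h of compound exposure at 37 °C.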
mIDH1 inhibitor: qHTS for Inhibitors of mutant isocitrate dehydrogenase 1 (IDH1): qHTS; IDH1-R132H enzyme, NADPH consumption, diaphorase/resazurin fluorescence; Potency, µM (top dose mostly 76.6 µM), for inactives: at the top dose activity change, negative = inhibition, most hits filed as inhibitors; actives 0.093% (n = 390,000); further: on the % scale 0 is the no-effect control and ±100 the full control effect; nearly all actives have a fitted effect of over 65% in size
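IDH1-R132H (0.5 ug/mL) preincubated 30 min with compound, then NADPH (0.016 mM) and alpha-KG (2 mM) added; 80 min at RT, pH 7.5. Remaining NADPH coupled via diaphorase/resazurin to fluorescence (540/590 nm); concentration-response curves normalized to no-enzyme control.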
ELG1 FLuc counter: qHTS screen for small molecules that inhibit ELG1-dependent DNA repair: Hit Confirmation in Cell-Based Luciferin Assay; shares compounds with ELG1 DNA repair; cell-free firefly luciferase luminescence counter-screen, ViewLux; Potency, µM (series often up to 46.1 µM), without a hit: at the highest dose activity change, negative = inhibition, most hits filed as inhibitors; actives 3% (n = 350); AID 624247, 2012; further: on the % scale 0 is the no-effect control and ±100 the full control effect
ELG1-Luc inh: HTS assay for small molecules that inhibit ELG1-dependent DNA repair in human embryonic kidney (HEK293T) cells expressing luciferase-tagged ELG1: Hit Confirmation. shares compounds with ELG1 DNA repair. HEK293T ELG1-luciferase levels, luminescence; cells co-treated with 5-fluorouridine. Potency, µM (series often up to 46.1 µM), inactives show at the highest dose activity change, negative = inhibition, hits mostly inhibitors. actives 68% (n = 670). AID 624248, 2012; further: on the % scale 0 is the no-effect control and ±100 the full control effect; nearly all actives have a fitted effect of over 55% in size
ELG1-Luc MMS: confirmation of human ELG1 repair inhibitors, MMS stimulated; shares compounds with ELG1 DNA repair; HEK293T luciferase-tagged ELG1 level, MMS stimulated; Potency, µM (doses to about 46.1 µM), inactives show top-dose activity change, negative = inhibition, actives largely listed as inhibitors; actives 53% (n = 670); AID 624249; further: on the % scale 0 is the no-effect control and ±100 the full control effect; nearly all actives have a fitted effect of over 60% in size
ELG1 5-FU: qHTS screen for small molecules that inhibit ELG1-dependent DNA repair: Hit Confirmation with 5FU Viability; shares compounds with ELG1 DNA repair; cell viability with 5-FU, ELG1-dependent repair; Potency, µM (doses to about 46.1 µM), without a hit: at the highest dose activity change, negative = viability loss, most hits filed as cytotoxic; 670 tested, under 10 active; AID 624250, 2012;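 further: ELG1-luc HEK293T cells cotreated with 5-fluorouridine at 10 µM final; viability measured 16 h after compound addition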
ELG1 MMS viab: qHTS screen for small molecules that inhibit ELG1-dependent DNA repair: Hit Confirmation with MMS Viability. shares compounds with ELG1 DNA repair. Cell viability with MMS, ELG1-dependent DNA repair. Potency, µM (series often up to 46.1 µM), without a hit: at the highest dose activity change, negative = viability loss, actives largely listed as cytotoxic. actives 33% (n = 670);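 further: ELG1-luc HEK293T cells co-treated with 10 µM MMS; viability read 16 h after compound addition; on the % scale 0 is the no-effect control and ±100 the full control effect; nearly all actives have a fitted effect of over 60% in size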
Cell viab unstim: qHTS screen for small molecules that inhibit ELG1-dependent DNA repair: Hit Confirmation with Unstimulated Viability Assay; cell viability counter-screen, unstimulated, luminescence; Potency, µM (highest dose often 45.9 µM), inactives show at the top dose activity change, negative = loss of viability, usual class: cytotoxic; actives 8% (n = 900); shares compounds with ELG1 DNA repair; AID 624252, 2012;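 further: compound exposure lasted 16 hours before reading; on the % scale 0 is the no-effect control and ±100 the full control effect; nearly all actives have a fitted effect of over 55% in size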
FLuc enzyme: qHTS screen for small molecules that inhibit ELG1-dependent DNA repair: Hit Confirmation in Biochemical Luciferin Assay | actives 10% (n = 350) | Potency, µM (top dose mostly 57.5 µM), for the others: at the top dose activity, negative = inhibition, most hits filed as inhibitors | shares compounds with ELG1 DNA repair | purified firefly luciferase, luminescence counter-screen | AID 624253, 2012; further: on the % scale 0 is the no-effect control and ±100 the full control effect
Active calls of the source: *; ? = inconclusive; / = no result given; [ ] = another dose, or the depositor's remark. Hits are enriched below; roughly 3.8% of the tested compounds scored in any of these assays. The call rests on the fitted dose curve; in most records, active means well fitted curve in the direction sought with a large enough effect; inconclusive means small, poorly fitted or top-dose-only effect, or another doubt; inactive means no such curve, though single readings can be large; an effect the other way counts as inactive or inconclusive. Potency means the concentration at half of the fitted maximal effect.

SMILES | A549 viability | Nrf2 activator | ELG1 DNA repair | Nrf2 block | mIDH1 inhibitor | ELG1-Luc inh | ELG1-Luc MMS | ELG1 5-FU | ELG1 MMS viab | Cell viab unstim | others
CCOC(=O)Cc1ccc(NC(=O)N(Cc2ccc(CC)cc2)Cc2cn[nH]c2-c2ccc(OC)cc2)cc1 | 20% | -2% | / | 1% | -13% | / | / | / | / | /
COC(=O)c1ccc(OC)c(CSc2nnc(COc3cccc(C)c3)o2)c1 | -14% | 0% | -14% | ? | 2% | / | / | / | / | /
COc1ccc(-c2nnc(SCC(=O)Nc3cccc(C(F)(F)F)c3)s2)cc1 | -6% | 2% | / | / | 0% | / | / | / | / | /
CN(Cc1ccccc1)C(=O)CSc1nnc(-c2cccc(Cl)c2)o1 | 0% | 4% | / | -17% | / | / | / | / | / | /
CCc1ccc(C2CC(=O)N(c3cccc(C(F)(F)F)c3)C3=C2C(=O)OC3)cc1 (stereo not drawn) | -7% | 0% | / | -14% | -13% | / | / | / | / | /
Cc1cc(O)c(C(=O)/C=C/c2ccc(Cl)cc2)c(=O)o1 | 0% | ? | ? | 1% | -4% | / | / | / | / | /
Cc1ccc(S(=O)(=O)Nc2cc3c4c(c2)CCN4C(=O)CC3)cc1 | 4% | 12% | ? | ? | 1% | / | / | / | / | 0% | ELG1 FLuc counter=34%;FLuc enzyme=2%
COc1ccc(-c2cc(C(F)F)n3ncc(C(=O)Nc4ccc(C(=O)N5CCOCC5)cc4)c3n2)cc1 | 1% | 4% | 2.6µM* | -10% | -4% | 2.8µM* | -28% | ? | 6% | ?
COc1ccc(-n2nc(C(=O)NCC(=O)Nc3cc(OC)c(OC)c(OC)c3)c3ccccc3c2=O)cc1 | ? | 0% | 3.3µM* | ? | -2% | 3.2µM* | 13µM* | 15% | -18% | ? | ELG1 FLuc counter=70%;FLuc enzyme=5%
CC1=C(C(=O)OCc2ccc3c(c2)OCO3)C(c2ccc(Cl)cc2)NC(=O)N1 (stereo not drawn) | ? | 0% | 0.23µM* | 7.3µM* | ? | 0.2µM* | 0.89µM* | 11% | ? | ? | ELG1 FLuc counter=?;FLuc enzyme=3%
CC(=C/c1ccccc1)/C=N/n1c(-c2ccncc2)n[nH]c1=S | 1% | 0% | 2.3µM* | -15% | 8% | 2.8µM* | ? | -2% | 2% | -4%
COc1ccc(CNC(=O)c2cccc(S(=O)(=O)N3CCN(c4ccc(F)cc4)CC3)c2)cc1 | -8% | 0% | 3.3µM* | ? | 1% | 14µM* | 16µM* | 7% | 13µM* | ?
COc1cc(-c2nnc(SCC(=O)Oc3ccccc3Cl)o2)cc(OC)c1OC | 5% | 0% | / | 13% | 0% | / | / | / | / | /
Cc1cc(NC(=O)c2cnn3c(C(F)(F)F)cc(-c4ccc(Br)cc4)nc23)no1 | 3% | 0% | 15µM* | -19% | 1% | 5µM* | -7% | ? | 2% | -20% | ELG1 FLuc counter=2%;FLuc enzyme=4%
COc1ccc2[nH]c3c(c2c1)CCN1C(=O)C(CC(=O)NCCC2=CCCCC2)C[C@H](C(=O)N2CCCCC2)[C@@]31C (stereo partly drawn) | ? | 0% | ? | ? | 2% | / | / | / | / | /
CCOC(=O)c1c(NC(=O)c2nn(CC)cc2Br)c(C#N)nn1-c1ccccc1 | 2% | 0% | ? | ? | 13% | / | / | / | / | /
CC(=O)Nc1ccc(-c2ccnc3c2CC(C(=O)NCc2ccccc2)O3)cc1 (stereo not drawn) | / | 0% | / | / | / | / | / | / | / | /
COc1ccc(-c2nc(NC(=O)Cn3cnnn3)sc2C)cc1 | -2% | 1% | 6% | 3% | 4% | / | / | / | / | /
CCCCSc1nc2ccc(Nc3nc(N4CCOCC4)nc(N4CCOCC4)n3)cc2s1 | -10% | -1% | 16µM* | ? | -6% | 13µM* | ? | ? | 0% | -10% | ELG1 FLuc counter=5%;FLuc enzyme=-6%
Cc1ccc(NC(=O)C2CCN(c3ncnc4c3nc3n4CCCCC3)CC2)cc1Cl | ? | 0% | 2.3µM* | 13µM* | -5% | 10µM* | 18µM* | ? | -14% | ? | ELG1 FLuc counter=-1%;FLuc enzyme=0%
COc1cccc(N2CC(NS(=O)(=O)c3cccnc3)CC2=O)c1 (stereo not drawn) | 2% | 0% | 4.1µM* | 2% | -4% | 27% | 11% | 4% | ? | 10%
Cc1cc2c(s1)c1cnn(Cc3ccc(Br)cc3F)c(=O)c1n2C | -1% | / | / | 14% | / | / | / | / | / | /
COc1cc(OC)c2ccc(=O)oc2c1C(CC(=O)N1CCCC1)c1ccc2c(c1)OCO2 (stereo not drawn) | -19% | 4% | 0% | 3% | -2% | / | / | / | / | /
O=c1[nH]c(C2CCN(S(=O)(=O)c3ccccc3F)CC2)nc2c1nnn2Cc1ccc2c(c1)OCCO2 | 1% | -1% | -9% | 9% | 2% | / | / | / | / | /

Screens deposited in PubChem BioAssay by National Center for Advancing Translational Sciences (NCATS).
